# Measurements published in PubChem BioAssay (EPA / NIEHS).
# Results filed as inconclusive are left out. Activity calls are given as the source filed them. The calls were made as follows: active = hit-call score of the fitted dose curve at least 0.9, where 1 is the maximum; inconclusive = response in the unintended direction; inactive = score below 0.9.
# How the values were obtained:
# [1] = tested on: NCBI gene 100848466; test: NVS_NR_bPR: NovaScreen (NVS) Nuclear Receptor Binding Assay for bovine Progextron Receptor (PR) (AID 2283343);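 as to AC50: actives lower bound radioligand signal below DMSO meaning displacement of the label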
# In short: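 Scintillation counts of bound radioligand were read 18 hours after chemical addition to membranes extracted from bovine uterus. Displacement was scored as loss of signal relative to DMSO controls. Screening began at 25 uM in duplicate.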
# [2] = biological target: bovine Estrogen Receptor (ER), ESR1 (gene 407238) (UniProt P49884); test: NVS_NR_bER: NovaScreen (NVS) Nuclear Receptor Binding Assay for bovine Estrogen Receptor (ER) (AID 2283345);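 also: actives lower the bound radioligand count which means they displace the ER ligand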
# In short: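 Displacement of a radioligand from estrogen receptor in bovine uterine membrane preparations; scintillation signal taken at 18 hours, DMSO as baseline. Single-concentration duplicates (25 uM) preceded concentration-response follow-up of actives.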
# [3] = biological target: Estrogen receptor (Homo sapiens) (UniProt P03372); test: NVS_NR_hER: NovaScreen (NVS) Nuclear Receptor Binding Assay for human Estrogen Receptor (ER) (AID 2283348)
# Sequence of Estrogen receptor (Homo sapiens) (P03372 whole entry, looked up, the tested form may be a part): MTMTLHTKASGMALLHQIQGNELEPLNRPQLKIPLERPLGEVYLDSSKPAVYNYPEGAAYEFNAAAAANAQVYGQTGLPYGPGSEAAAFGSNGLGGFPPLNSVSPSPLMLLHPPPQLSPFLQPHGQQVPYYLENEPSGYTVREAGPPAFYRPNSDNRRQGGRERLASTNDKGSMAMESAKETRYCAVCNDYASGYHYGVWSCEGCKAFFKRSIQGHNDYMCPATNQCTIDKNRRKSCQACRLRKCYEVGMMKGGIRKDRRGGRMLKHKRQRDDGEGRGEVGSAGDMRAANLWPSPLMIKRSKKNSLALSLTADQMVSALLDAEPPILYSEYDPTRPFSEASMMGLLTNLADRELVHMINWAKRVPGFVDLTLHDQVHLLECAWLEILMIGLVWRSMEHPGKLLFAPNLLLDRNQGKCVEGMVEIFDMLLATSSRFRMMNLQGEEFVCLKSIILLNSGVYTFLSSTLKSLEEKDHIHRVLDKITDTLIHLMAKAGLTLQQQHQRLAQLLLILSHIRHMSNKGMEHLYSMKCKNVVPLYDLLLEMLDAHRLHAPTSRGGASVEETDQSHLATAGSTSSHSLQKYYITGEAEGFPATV
# In short: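 MCF7-derived receptor extract, radiolabelled ligand, competitive displacement. Read: scintillation counts at 18 h. DMSO = negative control/baseline. Primary 25 uM duplicate; follow-up concentration–response.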
# [4] = biological target: Estrogen receptor (Homo sapiens) (UniProt P03372); test: OT_ER_ERaERa_0480: Odyssey Thera (OT) 8-hour HEK293T Protein-Complementation Assay for Estrogen Receptor-alpha/-alpha Homodimer (AID 2283351);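 also: rise in fluorescence from reassembled reporter fragments on ERα LBD homodimer in nucleus or whole cell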
# In short: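 Cells were treated for 8 hours, then imaged on a laser scanning plate cytometer. Complementation of reporter fragments fused to the human ERα ligand-binding domain (residues 310-547) in HEK293T gave fluorescence, and gain of signal over vehicle was fitted.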
# [5] = biological target: T1, Estrogen receptor (Homo sapiens) + Estrogen receptor beta (Homo sapiens) (UniProt P03372+Q92731); test: OT_ER_ERaERb_0480: Odyssey Thera (OT) 8-hour HEK293T Protein-Complementation Assay for Estrogen Receptor-alpha/-beta Heterodimer (AID 2283352)
# In short: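 Increase in mean fluorescence intensity, measured by laser scanning plate cytometry, reported ER-alpha/ER-beta LBD complementation in HEK293T cells after 8 h chemical exposure. DMSO served as baseline; basal signal is low, punctate and cytoplasmic.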
# [6] = biological target: Androgen Receptor/SRC-1 Co-activator, AR (gene 367) (UniProt P10275); test: OT_AR_ARSRC1_0960: Odyssey Thera (OT) 16-hour HEK293T Protein-Complementation Assay for Androgen Receptor/SRC-1 Co-activator (AID 2283353);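 also: actives raise the signal above DMSO so potency reflects increased AR and SRC-1 complex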
# Sequence of Androgen Receptor/SRC-1 Co-activator, AR (gene 367) (P10275 whole entry, looked up, the tested form may be a part): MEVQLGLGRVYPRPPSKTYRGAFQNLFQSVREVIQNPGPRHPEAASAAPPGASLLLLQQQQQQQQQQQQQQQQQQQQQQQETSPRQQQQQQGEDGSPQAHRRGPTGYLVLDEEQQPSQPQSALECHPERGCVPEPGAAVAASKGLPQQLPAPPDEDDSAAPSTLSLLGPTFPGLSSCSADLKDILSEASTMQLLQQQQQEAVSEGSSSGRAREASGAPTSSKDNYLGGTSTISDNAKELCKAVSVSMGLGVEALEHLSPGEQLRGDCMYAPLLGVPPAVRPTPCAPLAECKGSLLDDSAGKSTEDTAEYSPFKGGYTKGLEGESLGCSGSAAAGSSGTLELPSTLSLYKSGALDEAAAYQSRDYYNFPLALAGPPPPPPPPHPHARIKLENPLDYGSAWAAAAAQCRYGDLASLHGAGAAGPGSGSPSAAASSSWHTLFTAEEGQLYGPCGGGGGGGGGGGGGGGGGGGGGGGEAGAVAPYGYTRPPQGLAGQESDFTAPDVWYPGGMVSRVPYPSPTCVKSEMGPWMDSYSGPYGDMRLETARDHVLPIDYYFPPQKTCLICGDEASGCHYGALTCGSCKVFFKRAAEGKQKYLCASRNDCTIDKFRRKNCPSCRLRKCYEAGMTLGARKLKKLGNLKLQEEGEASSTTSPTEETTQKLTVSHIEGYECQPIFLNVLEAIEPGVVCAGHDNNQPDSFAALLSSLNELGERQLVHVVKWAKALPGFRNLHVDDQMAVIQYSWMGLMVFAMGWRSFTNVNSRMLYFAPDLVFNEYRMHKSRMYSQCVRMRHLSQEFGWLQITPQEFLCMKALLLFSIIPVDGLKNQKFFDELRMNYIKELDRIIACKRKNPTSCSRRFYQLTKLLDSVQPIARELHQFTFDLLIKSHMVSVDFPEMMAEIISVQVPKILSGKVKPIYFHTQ
# In short: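 Stable HEK293T line carries AR and SRC-1 each linked to a Venus fragment; chemicals are applied for 16 h, cells imaged at two wavelengths, and the 488 nm nucleus/cytoplasm ratio is taken as the signal, rising relative to DMSO.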
# [7] = biological target: Androgen Receptor/SRC-1 Co-activator, AR (gene 367) (UniProt P10275); test: OT_AR_ARSRC1_0480: Odyssey Thera (OT) 8-hour HEK293T Protein-Complementation Assay for Androgen Receptor/SRC-1 Co-activator (AID 2283354);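 also: hits raise the complementation signal above DMSO so AC50 marks enhancers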
# In short: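 Split-Venus PCA, stable HEK293T, AR/SRC-1 fusions; 8 h exposure. Readout: 488nm N/C fluorescence ratio, ≥400 cells/image; fitted upward vs DMSO baseline.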
# [8] = biological target: T1, Estrogen receptor (Homo sapiens) + Estrogen receptor beta (Homo sapiens); test: OT_ER_ERaERb_1440: Odyssey Thera (OT) 24-hour HEK293T Protein-Complementation Assay for Estrogen Receptor-alpha/-beta Homodimer (AID 2283356);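 also: heteromer of ER alpha and ER beta binding domains; hits raise reporter fluorescence and both agonists and antagonists give an increase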
# In short: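 Heterodimerisation of ERα (aa 310-547) and ERβ (aa 263-489) ligand binding domains was tracked as fluorescence gain in stably transfected HEK293T cells following 24 h dosing, normalised to DMSO controls.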
# [9] = biological target: Estrogen receptor beta (Homo sapiens) (UniProt Q92731); test: OT_ER_ERbERb_0480: Odyssey Thera (OT) 8-hour HEK293T Protein-Complementation Assay for Estrogen Receptor-beta/-beta Homodimer (AID 2283357);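 also: active means signal gain over DMSO baseline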
# Sequence of Estrogen receptor beta (Homo sapiens) (Q92731 whole entry, looked up, the tested form may be a part): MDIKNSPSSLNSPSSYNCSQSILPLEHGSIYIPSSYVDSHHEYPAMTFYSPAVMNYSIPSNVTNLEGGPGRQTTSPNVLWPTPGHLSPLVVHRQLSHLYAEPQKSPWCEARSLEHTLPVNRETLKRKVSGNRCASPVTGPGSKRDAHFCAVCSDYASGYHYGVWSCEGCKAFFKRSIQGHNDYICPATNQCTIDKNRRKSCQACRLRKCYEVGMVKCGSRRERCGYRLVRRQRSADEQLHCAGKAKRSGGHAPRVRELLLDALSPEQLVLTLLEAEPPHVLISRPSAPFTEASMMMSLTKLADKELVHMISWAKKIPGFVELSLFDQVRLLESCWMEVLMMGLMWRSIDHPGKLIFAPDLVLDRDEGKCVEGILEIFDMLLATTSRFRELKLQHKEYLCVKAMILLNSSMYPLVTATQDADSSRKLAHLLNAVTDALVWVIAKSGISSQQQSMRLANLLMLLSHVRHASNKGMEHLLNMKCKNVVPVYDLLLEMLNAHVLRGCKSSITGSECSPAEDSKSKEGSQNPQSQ
# In short: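 Homodimerization of ER-beta LBD measured by protein-fragment complementation in HEK293T; 8 h dosing; fixed, Draq5 counterstain; fluorescence intensity gain over DMSO baseline, positive fitting direction; laser scanning cytometry.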
# [10] = biological target: Retinoic acid receptor alpha (Homo sapiens) (UniProt P10276); test: NVS_NR_hRAR_Antagonist: NovaScreen (NVS) Nuclear Receptor Binding Assay for human Retinoic Acid Alpha Receptor Antagonism (RAR) (AID 2283358)
# Sequence of Retinoic acid receptor alpha (Homo sapiens) (P10276 whole entry, looked up): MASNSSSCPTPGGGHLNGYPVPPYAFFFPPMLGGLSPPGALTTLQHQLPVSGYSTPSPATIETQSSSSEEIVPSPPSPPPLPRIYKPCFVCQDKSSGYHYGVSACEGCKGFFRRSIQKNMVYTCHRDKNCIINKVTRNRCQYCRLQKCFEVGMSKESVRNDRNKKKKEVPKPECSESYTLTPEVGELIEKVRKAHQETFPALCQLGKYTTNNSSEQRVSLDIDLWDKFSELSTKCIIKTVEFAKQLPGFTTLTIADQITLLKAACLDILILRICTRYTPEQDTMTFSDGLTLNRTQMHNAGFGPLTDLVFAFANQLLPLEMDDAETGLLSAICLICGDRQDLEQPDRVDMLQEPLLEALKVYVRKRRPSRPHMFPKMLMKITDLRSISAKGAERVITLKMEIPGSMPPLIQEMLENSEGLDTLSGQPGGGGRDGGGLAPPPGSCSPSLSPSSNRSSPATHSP
# In short: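 Read-out: time-resolved FRET binding signal, 2 h post-dose, cell-free extracted protein. Antagonism scored as signal loss versus DMSO negative control. Primary single-concentration screen at 25 uM in duplicate; concentration series for actives.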
# [11] = biological target: PGR (gene 5241) (UniProt P06401); test: NVS_NR_hPR: NovaScreen (NVS) Nuclear Receptor Binding Assay for human Progestron Receptor (PR) (AID 2283360);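 also: active means loss of bound radioligand signal versus DMSO baseline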
# Sequence of PGR (gene 5241) (P06401 whole entry, looked up): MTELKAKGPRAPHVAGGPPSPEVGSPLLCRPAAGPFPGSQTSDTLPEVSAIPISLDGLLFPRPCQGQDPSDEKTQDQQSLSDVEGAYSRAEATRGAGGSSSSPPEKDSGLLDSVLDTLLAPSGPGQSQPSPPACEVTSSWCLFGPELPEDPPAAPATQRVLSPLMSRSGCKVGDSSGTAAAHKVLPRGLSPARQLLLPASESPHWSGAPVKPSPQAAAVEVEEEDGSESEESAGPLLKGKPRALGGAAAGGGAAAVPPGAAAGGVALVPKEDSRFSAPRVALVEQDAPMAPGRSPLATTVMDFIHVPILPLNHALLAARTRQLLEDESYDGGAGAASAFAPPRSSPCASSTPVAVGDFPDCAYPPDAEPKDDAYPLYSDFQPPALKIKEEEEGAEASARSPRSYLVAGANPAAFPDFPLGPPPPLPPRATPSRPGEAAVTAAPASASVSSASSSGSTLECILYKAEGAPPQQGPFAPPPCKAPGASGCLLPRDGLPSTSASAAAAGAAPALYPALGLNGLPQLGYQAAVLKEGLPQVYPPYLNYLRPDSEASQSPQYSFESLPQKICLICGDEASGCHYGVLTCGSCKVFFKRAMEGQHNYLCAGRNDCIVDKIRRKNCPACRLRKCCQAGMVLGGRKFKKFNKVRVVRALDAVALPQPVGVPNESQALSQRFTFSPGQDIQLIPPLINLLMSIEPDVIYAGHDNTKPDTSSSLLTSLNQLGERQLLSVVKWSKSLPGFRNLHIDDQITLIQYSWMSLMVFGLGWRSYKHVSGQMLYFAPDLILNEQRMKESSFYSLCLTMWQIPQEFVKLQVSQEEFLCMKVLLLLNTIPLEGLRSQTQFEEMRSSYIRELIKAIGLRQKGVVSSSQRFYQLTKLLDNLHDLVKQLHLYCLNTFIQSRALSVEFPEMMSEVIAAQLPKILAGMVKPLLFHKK
# In short: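 T47D-derived receptor preparation, cell-free, with tritiated or iodinated radioligand displacement measured by scintillation 18 h post-dosing. Single 25 uM duplicate screen, then concentration series; signal loss relative to DMSO.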
# [12] = biological target: human Thyroid Receptor Alpha (TRa), THRA (gene 7067) (UniProt P10827); test: NVS_NR_hTRa_Antagonist: NovaScreen (NVS) Nuclear Receptor Binding Assay for human Thyroid Receptor Alpha Antagonism (TRa) (AID 2283362);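 also: activity is loss of signal relative to DMSO baseline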
# Sequence of human Thyroid Receptor Alpha (TRa), THRA (gene 7067) (P10827 whole entry, looked up): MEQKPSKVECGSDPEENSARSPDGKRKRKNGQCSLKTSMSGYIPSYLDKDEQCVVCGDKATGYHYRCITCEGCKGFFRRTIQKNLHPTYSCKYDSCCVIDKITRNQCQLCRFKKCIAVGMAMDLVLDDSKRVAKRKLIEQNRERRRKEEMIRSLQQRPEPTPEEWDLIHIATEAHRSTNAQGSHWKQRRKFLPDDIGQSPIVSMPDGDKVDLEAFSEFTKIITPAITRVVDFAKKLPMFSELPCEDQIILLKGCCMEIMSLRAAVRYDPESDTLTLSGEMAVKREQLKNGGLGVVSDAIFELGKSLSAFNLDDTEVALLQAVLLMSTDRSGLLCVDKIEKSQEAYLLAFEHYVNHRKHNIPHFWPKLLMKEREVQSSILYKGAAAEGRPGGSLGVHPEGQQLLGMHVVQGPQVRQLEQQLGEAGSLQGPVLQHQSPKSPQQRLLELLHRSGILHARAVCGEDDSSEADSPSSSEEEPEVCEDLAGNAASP
# In short: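 Chemicals were first screened in duplicate at 25 uM, then actives were retested in concentration series. Binding to the extracted receptor was measured 1 h after dosing by AlphaLISA chemiluminescence, with decreased signal versus DMSO scored as activity.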
# [13] = biological target: Bile acid receptor (Homo sapiens) (UniProt Q96RI1); test: NVS_NR_hFXR_Antagonist: NovaScreen (NVS) Nuclear Receptor Binding Assay for human Farnesoid X Receptor Antagonism (FXR) (AID 2283350)
# Sequence of Bile acid receptor (Homo sapiens) (Q96RI1 whole entry, looked up): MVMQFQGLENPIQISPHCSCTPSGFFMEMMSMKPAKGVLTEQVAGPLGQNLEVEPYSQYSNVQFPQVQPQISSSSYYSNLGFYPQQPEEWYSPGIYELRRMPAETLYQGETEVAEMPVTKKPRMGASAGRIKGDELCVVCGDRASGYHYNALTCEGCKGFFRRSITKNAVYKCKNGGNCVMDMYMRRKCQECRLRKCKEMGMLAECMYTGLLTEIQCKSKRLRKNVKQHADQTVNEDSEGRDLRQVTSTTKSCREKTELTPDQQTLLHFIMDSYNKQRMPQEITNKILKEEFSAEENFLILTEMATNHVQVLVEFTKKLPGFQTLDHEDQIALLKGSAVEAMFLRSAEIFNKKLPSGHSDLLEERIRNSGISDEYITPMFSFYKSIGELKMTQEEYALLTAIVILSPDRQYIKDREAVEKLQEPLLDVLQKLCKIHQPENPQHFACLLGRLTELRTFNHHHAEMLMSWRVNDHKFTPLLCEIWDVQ
# In short: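 Antagonist-format time-resolved FRET binding assay with extracted human receptor protein, read 1 hour after compound addition. Compounds first screened at 25 uM in duplicate, then actives tested in concentration series, with loss of signal relative to DMSO.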
# [14] = biological target: Bile acid receptor (Homo sapiens) (UniProt Q96RI1); test: NVS_NR_hFXR_Agonist: NovaScreen (NVS) Nuclear Receptor Binding Assay for human Farnesoid X Receptor Agonism (FXR) (AID 2283347)
# In short: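 Agonist-mode FXR assay read by time-resolved FRET 1 h after compound addition, using isolated human receptor protein without cells. Duplicate 25 uM single-point primary screen, concentration series for confirmed actives; DMSO as baseline.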
# [15] = tested on: guinea pig Histamine Receptor (H2), gene 100729734; test: NVS_GPCR_gH2: NovaScreen (NVS) G Protein-Coupled Receptor Assay for guinea pig Histamine Receptor (H2) (AID 2283342)
# In short: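 Guinea pig striatal membrane preparation with specific radioligand; bound counts measured by filtration and scintillation 1 h post-dosing, DMSO as baseline. Chemicals passing a 25 uM duplicate screen were titrated to a 50 uM maximum.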
# [16] = biological target: rat Gamma-Aminobutyric Acid Type A Receptor BDZ, alpha 6 site (GABARa6), Gabra6 (gene 29708) (UniProt P30191); test: NVS_LGIC_rGABARa6: NovaScreen (NVS) Ligand-Gated Ion Channel Assay for rat Gamma-Aminobutyric Acid Type A Receptor BDZ, alpha 6 site (GABARa6) (AID 2283339)
# Sequence of rat Gamma-Aminobutyric Acid Type A Receptor BDZ, alpha 6 site (GABARa6), Gabra6 (gene 29708) (P30191 whole entry, looked up): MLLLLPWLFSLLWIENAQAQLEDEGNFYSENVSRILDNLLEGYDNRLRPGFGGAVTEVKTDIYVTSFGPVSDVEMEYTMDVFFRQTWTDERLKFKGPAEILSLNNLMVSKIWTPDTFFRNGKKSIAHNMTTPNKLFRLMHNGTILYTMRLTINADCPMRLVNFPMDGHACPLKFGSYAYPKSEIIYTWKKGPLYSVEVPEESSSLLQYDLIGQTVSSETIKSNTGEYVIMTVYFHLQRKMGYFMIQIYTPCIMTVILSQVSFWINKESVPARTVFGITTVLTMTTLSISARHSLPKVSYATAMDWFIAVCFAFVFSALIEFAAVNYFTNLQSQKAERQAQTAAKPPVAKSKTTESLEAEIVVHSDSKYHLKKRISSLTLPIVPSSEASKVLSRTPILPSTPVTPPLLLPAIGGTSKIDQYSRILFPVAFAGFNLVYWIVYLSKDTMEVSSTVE
# In short: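 Actives from a 25 uM duplicate screen were retested in concentration series (max 50 uM). Specific radioligand displacement from rat cerebellar membranes was counted by filter-based scintillation at 1 h; DMSO served as baseline.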
structure (smiles),measurement,setting,value
CNC(=O)ON=C(SC)C(=O)N(C)C,outcome,[1],inactive
same,outcome,[2],inactive
same,outcome,[3],inactive
same,outcome,[4],inactive
same,outcome,[5],inactive
same,outcome,[6],inactive
same,outcome,[7],inactive
same,outcome,[8],inactive
same,outcome,[9],inactive
same,outcome,[10],inactive
same,outcome,[11],inactive
same,outcome,[12],inactive
Cc1ccn2nc(S(=O)(=O)Nc3c(F)cccc3F)nc2n1,outcome,[13],inactive
same,outcome,[9],inactive
CCCSP(=O)(OCC)Oc1ccc(Br)cc1Cl (stereo unspecified),AC50,[1],20.1 µM (active)
same,AC50,[9],29.8 µM (active)
same,AC50,[11],25 µM (active)
C#CCC1=C(C)C(OC(=O)C2C(C=C(C)C)C2(C)C)CC1=O (stereo unspecified),outcome,[1],inactive
same,outcome,[9],inactive
CCOP(=S)(OCC)SCCSCC,AC50,[1],25 µM (active)
same,outcome,[9],inactive
same,outcome,[10],inactive
CC(C)[C@H](C(=O)O[C@H](C#N)c1cccc(Oc2ccccc2)c1)c1ccc(Cl)cc1,outcome,[1],inactive
same,outcome,[9],inactive
CC(C)N(C(=O)SCC(Cl)=C(Cl)Cl)C(C)C,AC50,[1],36.8 µM (active)
same,outcome,[9],inactive
same,outcome,[10],inactive
same,outcome,[12],inactive
CCCCOC(=O)c1ccccc1C(=O)O,outcome,[14],inactive
same,outcome,[13],inactive
same,outcome,[6],inactive
same,outcome,[7],inactive
same,outcome,[9],inactive
same,outcome,[10],inactive
CCCSP(=O)(OCC)SCCC,outcome,[1],inactive
same,outcome,[13],inactive
same,outcome,[6],inactive
same,outcome,[11],inactive
COc1ccc(C(=CC(=O)N2CCOCC2)c2ccc(Cl)cc2)cc1OC,outcome,[15],inactive
same,outcome,[13],inactive
same,outcome,[6],inactive
same,outcome,[7],inactive
same,outcome,[9],inactive
same,outcome,[10],inactive
CC(C1CC1)C(O)(Cn1cncn1)c1ccc(Cl)cc1 (stereo unspecified),outcome,[1],inactive
same,AC50,[9],29.6 µM (active)
same,outcome,[10],inactive
same,outcome,[11],inactive
same,outcome,[12],inactive
CC1(C(=O)Nc2ccc(O)c(Cl)c2Cl)CCCCC1,outcome,[13],inactive
same,AC50,[9],22.2 µM (active)
same,outcome,[11],inactive
FC(F)C(F)(F)OCC(Cn1cncn1)c1ccc(Cl)cc1Cl (stereo unspecified),outcome,[16],inactive
same,AC50,[15],10.1 µM (active)
same,AC50,[1],25 µM (active)
same,outcome,[9],inactive
COP(=O)(OC)SCn1c(=O)oc2cc(Cl)cnc21,outcome,[3],inactive
same,AC50,[6],57.8 µM (active)
same,outcome,[7],inactive
N#CSCSC#N,outcome,[14],inactive
same,AC50,[6],15.5 µM (active)
same,AC50,[7],18.2 µM (active)
same,outcome,[9],inactive
same,outcome,[10],inactive
CC(COc1ccc(Oc2ccccc2)cc1)Oc1ccccn1 (stereo unspecified),AC50,[13],6.89 µM (active)
same,outcome,[6],inactive
same,outcome,[7],inactive
same,outcome,[9],inactive
same,outcome,[11],inactive
CN(C)C(=O)Nc1cccc(C(F)(F)F)c1,outcome,[16],inactive
same,outcome,[9],inactive
